For assay [1], the system named is TRPC4 beta (transient receptor potential cation channel C4), mouse. Description: TRPC4 cation channel opening, retest – cell-based, Fluo4 calcium, HEK293 TRPC4beta/mu-opioid, duplicates, 10 µM, confirmation (AID 2426;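 active = fluorescence ratio normalized to control raised more than 50% in primary screen plus both repeat runs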;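 as to activation: percent rise of integrated ratio over buffer wells lacking compound which define 0%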). Conditions: Fluo4 calcium fluorescence, at 10 µM; active compounds read high.
Assay [2] deals with transient receptor potential cation channel C4 beta (TRPC4), mouse. As to the kind of experiment: TRPC4 cation channel opening, second retest – cell-based, second round, Fluo4, HEK293 TRPC4beta/mu-opioid, 1 µM, confirmation (AID 2461;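 active = primary screen active and over 50% activation in each of two duplicate runs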;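 as to activation: 0% = wells without test compound as baseline of integrated fluorescence ratio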). Conditions: Fluo4 calcium fluorescence, at 1 µM; active compounds read high.
Assay [3] concerns TRPC4 (transient receptor potential cation channel C4 beta), mouse. As to the kind of experiment: potentiation of DAMGO EC20 TRPC4 response – cell-based, second round, Fluo-4, HEK293 TRPC4beta/mu-opioid, 1 µM, confirmation (AID 2554;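 active = primary screen hit whose fluorescence ratio, in both repeats, exceeds the weak agonist control mean by 3 SD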). Conditions: DAMGO EC20, Fluo-4 calcium flux, at 1 µM; active compounds read high.
The test system of assay [4] is TRPC4 beta (transient receptor potential cation channel C4), mouse. As to the kind of experiment: potentiation of DAMGO EC20 TRPC4 response – cell-based, Fluo-4, HEK293 TRPC4beta/mu-opioid, confirmation (AID 2555). As to conditions: DAMGO EC20, Fluo-4 calcium flux, at 10 µM; active compounds read high.
Assay [5] has as its target Short transient receptor potential channel 4 (Mus musculus) (UniProt Q9QUQ5). As to the kind of experiment: blockers of DAMGO-evoked TRPC4 calcium flux – cell-based, Fluo4, HEK293 TRPC4beta/mu-opioid, confirmation (AID 2636;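 active = calcium signal cut by more than 3 SD below the full-agonist control yet still positive, in both repeats and the earlier primary screen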). Conditions: at 10 µM; active compounds read high.
The target is the same in assay [6]. Description: blockers of DAMGO-evoked TRPC4 calcium flux – cell-based, second round, Fluo4, HEK293 TRPC4beta/mu-opioid, 1 µM, confirmation (AID 2637;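 active = calcium signal ratio cut to more than 3 SD under the fully stimulated control mean yet still positive, in both repeats and the primary screen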). Conditions: at 1 µM; active compounds read high.
The target is the same in assay [7]. As to the kind of experiment: potentiation of DAMGO-evoked TRPC4 calcium signal – cell-based, HEK293 TRPC4/mu-opioid, Fluo-4 calcium, EC20 DAMGO, dose response (AID 434941;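 active = earlier screen potentiator hit that boosts the TRPC4 ion channel at some dose, with a dose response; inactive = no potentiation, no dose response, or not a prior hit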;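 also: calcium entry triggered by an EC20 dose of DAMGO at the co-expressed mu-opioid receptor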).
The target is the same in assay [8]. As to the kind of experiment: block of DAMGO-driven TRPC4 calcium entry – cell-based, HEK293 TRPC4/mu-opioid, Fluo-4 calcium, dose response (AID 434942;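 active = primary screen inhibitor hit that blocks the TRPC4 channel at some tested dose, yielding a dose curve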).
Assay [9] deals with Short transient receptor potential channel 6 (Mus musculus) (UniProt Q61143). Description: TRPC6 blockade by TRPC4 inhibitor hits – cell-based, HEK293, membrane potential dye, duplicate, selectivity assay for TRPC4 inhibitor project, confirmation (AID 434948;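 active = active in primary screen and both duplicates, each dropping signal beyond three positive-control SD with fluorescence still positive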). Conditions: HEK293 TRPC6, membrane potential dye fluorescence, at 10 µM, stimulated with maximal-effect acetylcholine; active compounds read high.

Assay [10] shares this target. Description: TRPC6 opening by TRPC4 activator hits – cell-based, HEK293, membrane potential dye, duplicate, selectivity assay for TRPC4 activator project, confirmation (AID 434950;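 active = membrane potential signal rise above negative control mean plus 3 SD in both duplicates, also active in the earlier TRPC4 screen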;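 as to activation: 0% = buffer only wells and 100% = acetylcholine maximal-effect wells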). As to conditions: HEK293 TRPC6, membrane potential fluorescence, at 10 µM; activation: active compounds read high; outcome: activation.
The target is the same in assay [11]. Description: positive modulators of mouse TRPC6 channel – HEK293 cells, membrane potential dye, duplicate, selectivity assay for TRPC4 potentiator project, confirmation (AID 434952;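 active = compound raising the membrane signal above positive-control mean plus 3 SD in both repeats, and a primary screen hit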). As to conditions: HEK293 TRPC6, membrane potential dye fluorescence, at 10 µM, maximal acetylcholine added after compound; active compounds read high.
In assay [12] the target is Short transient receptor potential channel 4 (Mus musculus) (UniProt Q9QUQ5). As to the kind of experiment: calcium flux activators in TRPC4/5HT1a cells, counter-screen for TRPC4 activator project, cell-based, second counter screen, HEK293 TRPC4/5HT1a, Fluo-4 (AID 434977;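 active = calcium signal rise above buffer-control mean plus 5 SD in both duplicates, and also a hit in the primary screen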;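 as to activation: plate controls were assay buffer for no effect and maximal serotonin response for full effect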). As to conditions: Fluo-4 calcium flux, at 10 µM; active compounds read high. (In general: Calcium assays in cells follow changes in intracellular calcium, usually with a dye or a luminescent sensor.)

A short description of assay [13]: serotonin-gated TRPC4 signal block – cell-based, second counter screen, HEK293 TRPC4/5HT1a, Fluo-4, counter-screen for TRPC4 inhibitor project, confirmation (AID 434978;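 active = primary screen active whose calcium signal fell more than 3 SD beyond the full-serotonin control mean in both duplicate plates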;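 also: serotonin given first at submaximal then at maximal dose after compound preincubation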). Conditions: Fluo-4 calcium flux, at 10 µM, serotonin added to trigger calcium flux; active compounds read high. (In general: The purpose of a counterscreen is to sort out artefacts and off-target activity.)

Assay [14] deals with TRPC4 (mouse), co-expressed with 5HT1a in HEK293. As to the kind of experiment: enhancement of serotonin-evoked TRPC4 response – cell-based, second counter screen, HEK293 TRPC4/5HT1a, Fluo-4, counter-screen for TRPC4 potentiator project, confirmation (AID 434979;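 active = signal rise over 3 SD above mean of control wells given weak agonist, in both repeats and first screen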). Conditions: Fluo-4 calcium flux, at 10 µM, serotonin added at its EC20 dose; active compounds read high.
Assay [15] in a line: nonspecific calcium rise without TRPC4 – cell-based, HEK293 mu-opioid receptor line, counter-screen for TRPC4 activator project, confirmation (AID 449723;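 active = hit in primary screen, with calcium signal over 5 SD above buffer well mean in both duplicates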;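 also: counter screen cells carry the mu-opioid receptor alone and lack TRPC4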). Conditions: HEK293 mu-opioid cells, Fluo-4 calcium fluorescence, at 10 µM; active compounds read high.
Assay [16] is described as follows: nonspecific potentiation of DAMGO calcium response – cell-based, HEK293 mu-opioid receptor line, counter-screen for TRPC4 allosteric potentiator project, confirmation (AID 449724;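 active = calcium signal rise more than 3 SD above the low-dose agonist control mean, in both duplicate plates and the primary screen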;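 also: HEK293 cells carrying mu-opioid receptor only with no TRPC4 channel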). Conditions: HEK293 mu-opioid receptor cells, Fluo-4 calcium flux, at 10 µM, compound added before EC20 DAMGO stimulus; active compounds read high.

15 compounds from PubChem BioAssay can be followed below.

Structures are written as SMILES. For part of these data: Results with a measured potency or affinity are listed apart. The source made the active and inactive calls.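 The calls were made as follows, unless noted: active = primary screen hit whose calcium fluorescence ratio, in both repeats, exceeds the weak agonist control mean by 3 SD; inactive = the rest.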

Sequence of Short transient receptor potential channel 6 (Mus musculus) (Q61143 whole entry, looked up): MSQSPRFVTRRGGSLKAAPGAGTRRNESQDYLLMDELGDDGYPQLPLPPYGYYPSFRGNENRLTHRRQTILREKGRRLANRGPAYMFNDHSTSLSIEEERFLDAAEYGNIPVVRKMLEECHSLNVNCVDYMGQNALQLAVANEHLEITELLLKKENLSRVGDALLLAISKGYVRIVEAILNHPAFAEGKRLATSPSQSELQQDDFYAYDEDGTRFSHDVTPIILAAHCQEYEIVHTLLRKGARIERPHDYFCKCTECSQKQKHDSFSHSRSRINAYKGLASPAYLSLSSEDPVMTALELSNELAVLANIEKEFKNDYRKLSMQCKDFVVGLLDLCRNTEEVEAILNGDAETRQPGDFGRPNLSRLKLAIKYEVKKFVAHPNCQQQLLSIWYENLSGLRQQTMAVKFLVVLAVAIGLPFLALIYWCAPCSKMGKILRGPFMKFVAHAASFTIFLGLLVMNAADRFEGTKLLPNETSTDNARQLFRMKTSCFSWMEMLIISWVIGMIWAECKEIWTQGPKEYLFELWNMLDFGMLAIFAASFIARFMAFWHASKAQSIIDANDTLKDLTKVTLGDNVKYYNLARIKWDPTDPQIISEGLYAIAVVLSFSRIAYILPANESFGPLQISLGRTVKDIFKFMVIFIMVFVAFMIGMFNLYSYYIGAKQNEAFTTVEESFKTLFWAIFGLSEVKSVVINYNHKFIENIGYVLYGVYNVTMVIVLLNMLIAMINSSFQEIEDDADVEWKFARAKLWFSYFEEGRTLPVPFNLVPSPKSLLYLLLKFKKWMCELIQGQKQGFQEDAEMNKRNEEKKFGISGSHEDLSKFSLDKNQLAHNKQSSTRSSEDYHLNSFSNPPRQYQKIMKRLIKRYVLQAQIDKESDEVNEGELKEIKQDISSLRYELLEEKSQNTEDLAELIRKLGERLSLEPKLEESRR
Sequence of Short transient receptor potential channel 4 (Mus musculus) (Q9QUQ5 whole entry, looked up): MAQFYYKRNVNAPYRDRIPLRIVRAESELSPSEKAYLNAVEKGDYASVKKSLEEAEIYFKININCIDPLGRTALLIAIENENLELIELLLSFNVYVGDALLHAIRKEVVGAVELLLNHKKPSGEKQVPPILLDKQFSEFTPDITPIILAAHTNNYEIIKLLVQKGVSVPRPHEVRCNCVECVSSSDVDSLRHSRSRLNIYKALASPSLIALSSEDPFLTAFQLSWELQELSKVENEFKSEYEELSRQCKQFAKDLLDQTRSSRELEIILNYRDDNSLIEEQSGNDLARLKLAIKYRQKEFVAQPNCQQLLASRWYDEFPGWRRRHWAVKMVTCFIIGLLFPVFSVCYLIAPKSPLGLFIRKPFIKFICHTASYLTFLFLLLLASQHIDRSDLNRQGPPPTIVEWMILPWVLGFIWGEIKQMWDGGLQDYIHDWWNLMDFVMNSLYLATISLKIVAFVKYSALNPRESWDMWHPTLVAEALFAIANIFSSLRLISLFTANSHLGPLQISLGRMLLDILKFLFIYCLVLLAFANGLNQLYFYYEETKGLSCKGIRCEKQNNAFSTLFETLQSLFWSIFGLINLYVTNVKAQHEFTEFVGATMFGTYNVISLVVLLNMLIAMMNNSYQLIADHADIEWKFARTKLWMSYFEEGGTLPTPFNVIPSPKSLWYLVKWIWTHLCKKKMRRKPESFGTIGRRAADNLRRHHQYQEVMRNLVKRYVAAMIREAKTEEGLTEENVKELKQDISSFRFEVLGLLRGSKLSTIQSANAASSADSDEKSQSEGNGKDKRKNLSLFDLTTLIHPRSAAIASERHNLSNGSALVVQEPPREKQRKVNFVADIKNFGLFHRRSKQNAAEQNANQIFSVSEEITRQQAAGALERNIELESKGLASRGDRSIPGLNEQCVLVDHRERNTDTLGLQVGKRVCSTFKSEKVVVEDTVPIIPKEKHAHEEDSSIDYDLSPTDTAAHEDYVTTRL

Regarding `COc1cccc(CN2CCNC(=O)C2CC(=O)N(C)CCc2ccccn2)c1OC` (stereo not given), the figures for the activation in [1] and in [12] were 138% (active) and 52.1% (active), respectively. Besides, the outcome in assay [2], in assay [3], in assay [4], in [5], in [6] and in assay [7] was inactive. For the same compound, the result in assay [8], in [9], in assay [10], in assay [11], in assay [13] and in assay [14] was inactive. The result in [15] and in [16] was inactive.
In the case of `CC(C)(C)[C@H]1C=C(C(=O)NCc2ccccc2)O[C@@H](OCc2ccc(CO)cc2)C1`, the activation in assay [1] is 68% (active); in assay [10], 24.5% (active). The result in assay [2], in assay [3], in assay [4], in assay [5], in [6] and in assay [7] was inactive. Besides, the result in assay [8], in assay [9], in assay [11], in [12], in [13] and in assay [14] was inactive. The outcome in assay [15] and in assay [16] was inactive.
Consider `Cn1c(N2CCN(C(=O)Nc3ccc(F)cc3)CC2)nc2ccccc21`, for which the activation in assay [1] was 51% (active); in assay [12] it was 22.1% (active). For the same compound, the result in [2], in [3], in assay [4], in [5], in assay [6] and in [7] was inactive. Further, the result in [8], in assay [9], in [10], in assay [11], in assay [13] and in assay [14] was inactive. For the same compound, the outcome in assay [15] and in [16] was inactive.
`CCOC(=O)C1(CCOC)CCN(Cc2ccccc2-c2ccco2)CC1`: the activation in assay [1] was 60% (active); in assay [10], 68.5% (active). The result in assay [2], in [3], in assay [4], in assay [5], in [6] and in [7] was inactive. The result in [8], in [9], in assay [11], in assay [12], in [13] and in [14] was inactive. The outcome in assay [15] and in [16] was inactive.
Turning to `COc1ccc(-c2nn(-c3ccccc3C)cc2CNC(C)c2cn(C)nc2C)cc1F` (stereo not given), the activation in [1] was 206% (active); in assay [2], 74% (active); in assay [10], 31% (active). Further, the outcome in assay [3], in assay [4], in assay [5], in assay [6], in assay [7] and in assay [8] was inactive. For the same compound, the outcome in assay [9], in assay [11], in [12], in assay [13], in assay [14] and in assay [15] was inactive. Moreover, the outcome in assay [16] was inactive.
For `CCOc1ccc(S(=O)(=O)Nc2cccc(C(=O)NCC(c3ccccc3)N(C)C)c2)cc1` (stereo not given), the results for the activation in assay [1] and in assay [10] were 255% (active) and 43% (active), respectively. Also, the result in [2], in assay [3], in assay [4], in [5], in [6] and in assay [7] was inactive. Besides, the outcome in assay [8], in assay [9], in [11], in assay [12], in assay [13] and in [14] was inactive. Further, the result in assay [15] and in assay [16] was inactive.
As for `COc1ccc(C(=O)C2CCCN(Cc3ccc(Sc4nncn4C)o3)C2)cc1F` (stereo not given), the activation in assay [1] is 164% (active); in [2], 87% (active); in assay [10], 36% (active); in assay [12], 9.87% (active). The result in assay [3], in [4], in assay [5], in [6], in [7] and in assay [8] was inactive. In addition, the compound was called inactive in [9], in [11], in [13], in assay [14], in assay [15] and in [16].
In the case of `Fc1ccc(NC(=S)NCCc2ccccn2)cc1`, the activation is 199% (active) in [1], 60% (active) in [2] and 88% (active) in [12]. Further, the result in [3], in assay [4], in assay [5], in assay [6], in [7] and in assay [8] was inactive. Also, the call in [9], in [10], in [11], in [13], in assay [14] and in assay [15] was inactive. Further, the outcome in assay [16] was inactive.
Regarding `CN1CCN(Cc2nc3c(c(=O)[nH]c(=O)n3C)n2Cc2c(F)cccc2Cl)CC1`, the activation is 135% (active) in assay [1], 80% (active) in [2], 30% (active) in assay [10] and 17.9% (active) in [12]. Also, the potentiation in assay [3] is 11% (active); in [14], 36.3% (active). The outcome in assay [4], in assay [5], in [6], in assay [7], in assay [8] and in [9] was inactive. Also, the outcome in assay [11], in assay [13], in assay [15] and in assay [16] was inactive.
Consider `CC12CCCCN1CCCc1c2[nH]c2ccccc12` (stereo not given), for which the result in assay [1], in [2], in assay [3], in assay [4], in [5] and in [6] was inactive. In addition, the outcome in [7], in [8], in [9], in assay [11], in [13] and in assay [14] was inactive. Moreover, the outcome in assay [15] and in assay [16] was inactive. Further, the figures for the activation in [10] and in assay [12] were 35% (active) and 8.77% (active), respectively.
In the case of `O=C(c1sc2ccccc2c1Cl)N(Cc1ccccc1)C1CCS(=O)(=O)C1` (stereo not given), the result in assay [1], in [2], in assay [3], in [4], in assay [5] and in [6] was inactive. Besides, the result in assay [7], in [8], in assay [9], in [11], in assay [12] and in assay [13] was inactive. Also, the outcome in [14], in assay [15] and in assay [16] was inactive. The activation in assay [10] is 36% (active).
As to `COC(=O)NCC(c1ccc2c(c1)OCO2)N1CCN(c2ccccc2)CC1` (stereo not given), the activation in assay [1] was 201% (active); in assay [2], 99% (active); in assay [10], 33% (active). For the same compound, the result in assay [3], in [4], in assay [5], in [6], in [7] and in [8] was inactive. In addition, the outcome in [9], in [11], in assay [12], in assay [13], in assay [14] and in assay [15] was inactive. For the same compound, the outcome in [16] was inactive.
Take `CN(C)C(CNC(=O)c1ccc2nc[nH]c2c1)c1ccccc1` (stereo not given): in assay [1], the activation was 145% (active). Besides, the result in assay [2], in assay [3], in assay [4], in assay [5], in assay [6] and in [7] was inactive. In addition, the result in assay [8], in [9], in [10], in assay [11], in assay [12] and in assay [13] was inactive. For the same compound, the outcome in assay [14], in assay [15] and in assay [16] was inactive.
In the case of `Cc1ccc(NC(=O)CCN2CCC(Cc3ccccc3)CC2)cc1`, the outcome in assay [1], in assay [2], in [3], in assay [4], in assay [5] and in [6] was inactive. Besides, the result in assay [7], in assay [8], in assay [9], in assay [10], in assay [11] and in [13] was inactive. The result in assay [14], in assay [15] and in [16] was inactive. For the same compound, in assay [12], the activation is 15.7% (active).
As for `Cc1ccc(C)c(-n2cc(CNCCCn3cccn3)c(-c3ccccc3)n2)c1`, the activation is 288% (active) in [1], 129% (active) in assay [2], 48.5% (active) in assay [10] and 29.9% (active) in [12]. Further, the result in assay [3], in assay [4], in assay [5], in assay [6], in [7] and in [8] was inactive. Also, the compound was classed as inactive in assay [9], in [11], in assay [13], in assay [14], in assay [15] and in assay [16].
